Experimental data as given in PubChem BioAssay.
Unmarked numbers belong to inactive results. For part of these data: Results with a measured potency or affinity are listed apart. Activity calls are given as the source filed them. Unless noted, how the calls were made is not given here.

Assays:
[1] = antimalarial activity against Dd2 strain (AID 2302;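 active means growth inhibition above 50% at the single 2 µM test dose, taken to imply half-maximal potency below 2 µM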;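 further: 0% = DMSO untreated growth and 100% = chloroquine plus artemisinin killed control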); conditions: P. falciparum Dd2 in RBCs, LDH growth readout, 72 h; at 2 µM; hits give high values
[2] = HepG2 cytotoxicity, primary screen, cytotoxicity control for P. falciparum antimalarial project, cell-based, ATP luminescence (AID 2303;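 active means inhibition above 50%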;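 further: 0% = DMSO wells and 100% = digitonin-killed cells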); conditions: HepG2 viability, 24-48 h, at 10 µM, hits give high values
[3] = biological target: L-lactate dehydrogenase (Plasmodium falciparum (isolate CDC / Honduras)) (UniProt Q27743); assay: PfLDH activity inhibition – cell lysate, 3D7 strain, counter-screen for P. falciparum growth inhibition project (AID 2304);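 further: 0% = vehicle and 100% = reference inhibitor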; conditions: P. falciparum 3D7 crude extract, LDH APAD/NBT absorbance; at 2 µM; hits give high values
[4] = inhibition of 3D7 malaria parasite growth – strain 3D7 (AID 2306);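 further: 0% = DMSO wells and 100% = chloroquine plus artemisinin control wells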; conditions: P. falciparum 3D7 erythrocytic growth, LDH absorbance, 72 h; at 2 µM; hits give high values
[5] = biological target: Calcium-dependent protein kinase 1 (Plasmodium falciparum (isolate 3D7)) (UniProt P62344); assay: PfCDPK1 kinase inhibitors, biochemical, TCAMS library (AID 1159585; cut-off not given, nearly all actives have IC50 up to about 0.98 µM;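 further: inhibitors leave more ATP so luminescence rises with inhibition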); conditions: recombinant PfCDPK1, Kinase-Glo ATP depletion luminescence
[6] = biological target: Plasmodium falciparum protein kinase 6 (PK6, PF3D7_1337100) (UniProt Q8IDW1); assay: PfPK6 kinase inhibitors, biochemical, TCAMS library (AID 1159586); conditions: recombinant PfPK6, Kinase-Glo ATP depletion luminescence
[7] = biological target: Protein kinase 7 (PK7), Plasmodium falciparum 3D7 (PF3D7_0213400) (UniProt Q7YTF7); assay: inhibition of Plasmodium PK7 catalytic activity – biochemical, TCAMS antimalarial set, Kinase-Glo luminescence (AID 1159587); conditions: recombinant PfPK7, Kinase-Glo ATP depletion luminescence
[8] = biological target: Calcium-dependent protein kinase 4 (Plasmodium falciparum (isolate 3D7)) (UniProt Q8IBS5); assay: PfCDPK4 kinase inhibitors, biochemical, TCAMS library (AID 1159588; cut-off not given, nearly all actives have IC50 up to about 0.91 µM); conditions: recombinant PfCDPK4, Kinase-Glo ATP depletion luminescence
Sequence of Calcium-dependent protein kinase 4 (Plasmodium falciparum (isolate 3D7)) (Q8IBS5 whole entry, looked up): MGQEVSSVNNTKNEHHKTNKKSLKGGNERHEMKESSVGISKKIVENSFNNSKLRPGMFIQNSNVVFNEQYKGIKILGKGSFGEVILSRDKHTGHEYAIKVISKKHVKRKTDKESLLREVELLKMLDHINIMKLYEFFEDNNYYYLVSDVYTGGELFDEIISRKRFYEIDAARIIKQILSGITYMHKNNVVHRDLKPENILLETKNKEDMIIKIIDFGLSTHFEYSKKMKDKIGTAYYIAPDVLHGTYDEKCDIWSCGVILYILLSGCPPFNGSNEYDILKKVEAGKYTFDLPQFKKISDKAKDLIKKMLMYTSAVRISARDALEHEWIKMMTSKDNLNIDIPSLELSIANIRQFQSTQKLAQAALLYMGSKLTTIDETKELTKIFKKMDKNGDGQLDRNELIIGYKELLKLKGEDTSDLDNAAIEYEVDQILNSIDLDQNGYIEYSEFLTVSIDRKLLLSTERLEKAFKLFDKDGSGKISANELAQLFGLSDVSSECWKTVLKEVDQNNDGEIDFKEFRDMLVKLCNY

Sequence of Protein kinase 7 (PK7), Plasmodium falciparum 3D7 (PF3D7_0213400) (Q7YTF7 1-343): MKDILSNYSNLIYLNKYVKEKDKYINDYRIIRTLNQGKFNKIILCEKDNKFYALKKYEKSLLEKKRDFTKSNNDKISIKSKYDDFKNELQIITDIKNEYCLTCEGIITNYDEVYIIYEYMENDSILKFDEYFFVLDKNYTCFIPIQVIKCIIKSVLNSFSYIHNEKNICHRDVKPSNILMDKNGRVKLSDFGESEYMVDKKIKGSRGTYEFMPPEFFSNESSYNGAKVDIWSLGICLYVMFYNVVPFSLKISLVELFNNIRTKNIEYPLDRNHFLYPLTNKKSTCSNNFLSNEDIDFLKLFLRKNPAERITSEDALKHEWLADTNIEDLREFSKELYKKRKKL
Sequence of L-lactate dehydrogenase (Plasmodium falciparum (isolate CDC / Honduras)) (Q27743 whole entry, looked up): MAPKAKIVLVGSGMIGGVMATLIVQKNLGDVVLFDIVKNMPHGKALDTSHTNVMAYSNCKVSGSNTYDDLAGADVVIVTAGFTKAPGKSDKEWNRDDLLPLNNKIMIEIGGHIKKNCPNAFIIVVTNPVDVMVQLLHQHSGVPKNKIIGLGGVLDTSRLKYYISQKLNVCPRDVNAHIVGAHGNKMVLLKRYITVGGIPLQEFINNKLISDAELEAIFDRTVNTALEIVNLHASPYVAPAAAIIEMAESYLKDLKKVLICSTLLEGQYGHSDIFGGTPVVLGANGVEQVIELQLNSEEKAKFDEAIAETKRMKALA
Sequence of Plasmodium falciparum protein kinase 6 (PK6, PF3D7_1337100) (Q8IDW1 1-305): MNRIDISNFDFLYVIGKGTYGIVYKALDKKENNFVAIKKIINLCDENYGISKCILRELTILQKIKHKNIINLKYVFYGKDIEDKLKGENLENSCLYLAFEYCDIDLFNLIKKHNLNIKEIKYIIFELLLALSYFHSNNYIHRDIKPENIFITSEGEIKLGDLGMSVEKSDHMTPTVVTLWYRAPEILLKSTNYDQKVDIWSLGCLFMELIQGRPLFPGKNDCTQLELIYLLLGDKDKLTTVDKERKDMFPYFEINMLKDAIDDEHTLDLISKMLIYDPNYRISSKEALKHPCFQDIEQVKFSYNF
Sequence of Calcium-dependent protein kinase 1 (Plasmodium falciparum (isolate 3D7)) (P62344 whole entry, looked up): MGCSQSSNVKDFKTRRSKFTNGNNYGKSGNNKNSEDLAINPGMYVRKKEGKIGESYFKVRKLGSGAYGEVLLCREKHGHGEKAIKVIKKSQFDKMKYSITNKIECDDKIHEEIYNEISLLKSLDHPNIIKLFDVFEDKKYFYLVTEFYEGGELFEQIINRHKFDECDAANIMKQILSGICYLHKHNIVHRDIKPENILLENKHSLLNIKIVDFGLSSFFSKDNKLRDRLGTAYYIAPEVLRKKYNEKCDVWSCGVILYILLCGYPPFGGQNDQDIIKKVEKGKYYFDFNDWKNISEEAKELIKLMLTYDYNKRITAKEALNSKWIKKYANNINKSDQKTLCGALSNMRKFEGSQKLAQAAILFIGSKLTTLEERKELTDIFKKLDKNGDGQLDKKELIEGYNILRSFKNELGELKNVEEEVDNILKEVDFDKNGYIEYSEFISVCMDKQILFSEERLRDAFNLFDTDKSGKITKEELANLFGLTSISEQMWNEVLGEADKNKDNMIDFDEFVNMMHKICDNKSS

Row | Compound | growth inhibition [1] | inhibition [2] | inhibition [3] [%] | growth inhibition [4] | outcome [5] | outcome [6] | outcome [7] | outcome [8]
1 | N=c1ccn(CC(=NO)c2ccc(Cl)c(Cl)c2)cc1 | 81% (active) | 23% | -2 | 87% (active) | inactive | inactive | inactive | inactive
2 | COc1ccc(-c2ccc(NC(=O)c3ccc(Cl)cc3)cc2)cc1CN(C)CCO | 43% | 43% | 0 | 92% (active) | inactive | inactive | inactive | inactive
3 | c1ccc(-c2[nH]c3ccccc3c2CN2CCC(N3CCCCC3)CC2)nc1 | 82% (active) | 13% | -3 | 101% (active) | inactive | inactive | inactive | inactive
4 | C(=NNc1nc2ccccc2[nH]1)c1ccccc1OCc1ccccc1 | 90% (active) | 15% | 6 | 100% (active) | inactive | inactive | inactive | inactive
5 | COc1ccc(CCCc2nc(N)nc(N)c2-c2ccc(Cl)cc2)cc1 | 0% | 65% (active) | 2 | 94% (active) | inactive | inactive | inactive | inactive
6 | COc1cc(-n2cnc3cc(-c4ccc(Cl)cc4)sc3c2=O)ccc1OCCN1CCC(c2cccc(NC(C)=O)c2)CC1 | 80% (active) | 61% (active) | -4 | 99% (active) | inactive | inactive | inactive | inactive
7 | COc1ccc(CC(=O)Nc2ccc(-c3cccc(-c4nc5c(C)cccc5[nH]4)c3)cc2)cc1O | 30% | 6% | 4 | 96% (active) | inactive | inactive | inactive | inactive
8 | COc1ccc(C(=O)Nc2ccc3nc(N4CCCCC4)cc(C)c3c2)cc1OC | 7% | 15% | 3 | 92% (active) | inactive | inactive | inactive | inactive
9 | Nc1c2c(nc3ccc(Oc4ccc(Br)cc4Br)cc13)CCCC2 | 47% | 33% | 0 | 99% (active) | inactive | inactive | inactive | inactive
10 | Cn1cc(C2CCN(CCCCNC(=O)c3ccc(-c4ccc(C(F)(F)F)cc4)c(CO)c3)CC2)c2ccccc21 | 16% | 67% (active) | -1 | 88% (active) | inactive | inactive | inactive | inactive
11 | Cc1cccc2[nH]c(-c3cccc(-c4cccc(NC(=O)NCc5ccccc5)c4)c3)nc12 | 27% | 12% | 5 | 94% (active) | inactive | inactive | inactive | inactive
12 | COCCOC(=O)C(=O)c1c(-c2ccccc2)c(-c2ccc(OC)c(OC)c2)c2c3cc(OC)c(OC)cc3ccn12 | 100% (active) | 4% | -2 | 101% (active) | inactive | inactive | inactive | inactive
13 | COc1ccc(S(=O)(=O)N2CCCC(C)C2)cc1N1CCN(C(=O)c2ccc([N+](=O)[O-])o2)CC1 (centres undefined) | 4% | -3% | -2 | 94% (active) | inactive | inactive | inactive | inactive
14 | CS(=O)(=O)NCCCNCc1ccc(-c2ccc(-c3nc4ccc(C(F)(F)F)cc4[nH]3)s2)cc1 | 73% (active) | 21% | -5 | 99% (active) | inactive | inactive | inactive | inactive
15 | COc1ccc2nccc(N3CCC(SCCNS(=O)(=O)c4ccc5c(c4)OCCO5)C3)c2n1 (centres undefined) | 87% (active) | 36% | 5 | 94% (active) | inactive | inactive | inactive | inactive
16 | N#Cc1ccc(NC(=Nc2ccccc2Br)N(C2CCCCC2)C2CCCCC2)c(O)c1 | 96% (active) | 4% | 4 | 99% (active) | inactive | inactive | inactive | inactive
17 | CCOC(=O)c1cnc2c(C(F)(F)F)cccc2c1Nc1ccc(O)cc1 | 67% (active) | -7% | 2 | 96% (active) | inactive | inactive | inactive | inactive
18 | CNCCNCc1cccc(-c2cccc(-c3nc4ccc(F)cc4[nH]3)c2)c1 | 15% | 20% | -2 | 98% (active) | inactive | inactive | inactive | inactive
